Consider 17 compounds from PubChem BioAssay.

Assay [1] has as its system Human papillomavirus type 1a protein E7 (residues 44-93). Description: HPV1a E7 fragment binders on microarrays, primary screen, biochemical, small-molecule microarray, residues 44-93, 635 nm fluorescence (AID 1108).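 Also: E7 fragment applied at 1 µg/mL in TBST for 1 h at 4 C; score combines spot fluorescence with its signal to noise ratio.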 The note with it: small-molecule microarray binding, fluorescence 635 nm; higher = more signal.
Assay [2] can be described thus: modulators of HCV replicon luciferase signal, primary screen, HCV replication inhibitor project, Huh7 cells, luciferase reporter (AID 1109).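 Also: huh7 hepatoma cells harbouring a luciferase neomycin HCV replicon reporter; luciferase luminescence as measure of HCV replicon replication; test concentration not given here.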 As to conditions: 48 h, higher = more signal. Background: In antiviral work, replicon cells carry a viral genome segment that copies itself.
Assay [3] addresses Left-right determination factor 2 (Homo sapiens) (UniProt O00292). Briefly: LEFTY2 binders on small-molecule microarrays, primary screen, biochemical, small-molecule microarray, 635 nm fluorescence scan (AID 1110). As to conditions: LEFTY2 binding, higher = more signal.
Assay [4] deals with Calmodulin-1 (Homo sapiens) (UniProt P0DP23). Description: CALM1 binders on microarrays, EGTA buffer, profiling panel, biochemical, small-molecule microarray, Cy5-labelled CALM1 (AID 1111).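 Also: labelled calmodulin applied in Tris saline Tween buffer holding calcium plus EGTA and DTT.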 The note with it: Cy5-CALM1 binding fluorescence, higher = more signal.
For assay [5] the target is unchanged. Description: calcium-bound CALM1 binders on microarrays, profiling panel, artefact control for SMM control-protein annotation, biochemical, small-molecule microarray, Cy5-labelled CALM1, plus calcium (AID 1112).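 Also: score merges spot fluorescence with signal to noise from triplicate slides.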 As to conditions: Cy5-CALM1 binding fluorescence, higher = more signal.
Assay [6] in a line: small-molecule microarray binders of probe aWnt5a, primary screen, biochemical, biotinylated probe, 635/667 nm fluorescence (AID 1113).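 Also: score merges 667 nm fluorescence intensity with signal-to-noise per printed feature.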 As to conditions: higher = more signal.
The nature of assay [7]: small-molecule microarray binders of probe aShh, primary screen, biochemical, biotinylated probe, 635/667 nm fluorescence (AID 1114).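 Also: probe is biotin-labelled aShh protein from a stem cell growth factor screen; measures binding of labelled protein to compounds printed on the slide; score merges feature fluorescence at 667 nm with signal-to-noise.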 The note with it: higher = more signal.
Assay [8] is described as follows: small-molecule microarray binders of probe aNog, primary screen, biochemical, biotinylated probe, 635/667 nm fluorescence (AID 1115).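 Also: probe is biotinylated aNog protein used at 0.15 µg/mL for 1 h at 4 C; z-score combines 667 nm fluorescence of each spot with its signal to noise.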 The note with it: higher = more signal.
Assay [9] concerns the target Torsin-1A-interacting protein 1 (Homo sapiens) (UniProt Q5JTV8). Description: LAP1 binders from COS7 cell lysate, primary screen, small-molecule microarray, 635/667 nm fluorescence (AID 1116). As to conditions: COS7-hLAP1 lysate binding, 635 nm fluorescence, higher = more signal.
Assay [10] deals with Alpha-bungarotoxin (Bungarus multicinctus) (UniProt P60615). Description: alpha-bungarotoxin binders on microarray, profiling panel, artefact control for SMM control protein annotation, biochemical, small-molecule microarray, Alexa647 label, 635/667 nm fluorescence (AID 1117). The note with it: alpha-BTX-A647 binding fluorescence, higher = more signal.
Sequence of Alpha-bungarotoxin (Bungarus multicinctus) (P60615 whole entry, looked up): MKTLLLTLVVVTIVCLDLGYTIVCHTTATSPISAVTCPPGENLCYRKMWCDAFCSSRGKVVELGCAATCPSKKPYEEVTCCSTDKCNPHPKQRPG

Sequence of Left-right determination factor 2 (Homo sapiens) (O00292 whole entry, looked up): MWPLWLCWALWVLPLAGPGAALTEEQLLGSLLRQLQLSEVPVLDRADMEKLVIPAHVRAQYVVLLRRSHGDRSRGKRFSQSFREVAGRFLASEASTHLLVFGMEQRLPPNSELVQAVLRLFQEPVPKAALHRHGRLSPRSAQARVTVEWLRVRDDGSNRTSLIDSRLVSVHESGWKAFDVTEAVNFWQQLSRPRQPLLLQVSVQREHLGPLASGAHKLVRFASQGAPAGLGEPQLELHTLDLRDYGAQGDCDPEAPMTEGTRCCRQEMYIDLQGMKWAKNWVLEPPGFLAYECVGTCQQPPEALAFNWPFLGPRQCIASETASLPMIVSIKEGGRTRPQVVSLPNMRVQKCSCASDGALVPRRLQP
Sequence of Torsin-1A-interacting protein 1 (Homo sapiens) (Q5JTV8 whole entry, looked up): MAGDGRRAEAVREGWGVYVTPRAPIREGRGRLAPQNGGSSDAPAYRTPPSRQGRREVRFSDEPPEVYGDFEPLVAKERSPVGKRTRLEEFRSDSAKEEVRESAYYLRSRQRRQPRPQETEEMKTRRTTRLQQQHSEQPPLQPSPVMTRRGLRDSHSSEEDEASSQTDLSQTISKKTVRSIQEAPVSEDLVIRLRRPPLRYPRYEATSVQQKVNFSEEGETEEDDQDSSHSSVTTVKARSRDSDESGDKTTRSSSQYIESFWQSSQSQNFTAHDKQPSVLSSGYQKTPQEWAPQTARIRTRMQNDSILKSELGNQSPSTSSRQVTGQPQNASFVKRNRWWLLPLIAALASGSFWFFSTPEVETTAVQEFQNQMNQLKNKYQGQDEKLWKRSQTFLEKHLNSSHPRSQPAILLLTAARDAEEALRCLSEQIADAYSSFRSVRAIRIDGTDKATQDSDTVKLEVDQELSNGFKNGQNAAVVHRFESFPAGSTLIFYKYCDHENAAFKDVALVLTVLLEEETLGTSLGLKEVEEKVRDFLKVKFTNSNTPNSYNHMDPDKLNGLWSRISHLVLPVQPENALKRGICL

Regarding `O[C@@H](Cc1ccccc1)[C@@H](/C=C/C1CC1)N(CC#Cc1ccccc1)Cc1cccc(Cl)c1`, the composite z-score in [1] was -0.55; in [3] it was -1.61; in [4], -0.738; in assay [5], 0.352; in assay [6] it was -0.275; in assay [7], -0.147. Besides, the results for the composite z-score in [8], in assay [9] and in [10] were -0.196, -0.565 and -0.0369, respectively. Further, in assay [2], the z-score was -1.52.

As to `C=CCC(OC(C)=O)[C@@H]1[C@@H](N(Cc2cccc3ccccc23)C(=O)Cc2ccc(OC)cc2)c2cc(OCCCO)ccc2N1C(=O)c1ccc2ccccc2n1` (stereo not given in full), the composite z-score in assay [1] is 0.26; in [3], 0.172; in assay [4], 0.0729; in assay [5] it was 0.259; in [6] it was 0.0132; in assay [7], -0.17. The composite z-score in [8] is -0.456; in assay [9] it was 0.307; in [10], 0.472. In assay [2], the z-score was -0.043.

For the compound `C=CCNC(=O)[C@H]1[C@@H]2C(=O)O[C@@H](c3ccccc3)[C@@H](c3ccccc3)N2[C@@H](c2ccc(O)cc2)[C@]12C(=O)N(C(=O)OCCOC)c1ccccc12`, the composite z-score in assay [1] is 1.42; in assay [3], 0.18; in [4], 0.763; in assay [5], -0.0816; in [6] it was -0.0573; in assay [7], -0.331. The composite z-score is -0.206 in [8], 0.793 in assay [9] and 0.712 in [10]. Also, in [2], the z-score is -0.585.

Turning to `O=C1OCCC=C[C@H]2OC34C=CCN(Cn5nnc6ccccc65)C(=O)[C@H]3N(CCCCCCO)C(=O)[C@@H]4C12` (stereo not given in full), the composite z-score in [1] was -0.607; in [3], -1.51; in [4], -0.204; in assay [5], 0.646; in assay [6], -0.208; in assay [7], -0.179. Moreover, the values for the composite z-score in [8], in assay [9] and in assay [10] were -0.142, -0.0637 and -1.27, respectively. The z-score in assay [2] was 0.333.

For `COC(=O)[C@@]1(Cc2ccc(F)cc2)[C@H]2c3cc(C(=O)N(C)C)n(Cc4cc(F)cc5c4OCOC5)c3C[C@H]2CN1C(=O)c1ccccc1`, the composite z-score was 1.41 in assay [1]; 0.011 in assay [3]; 1.68 in [4]; 0.0074 in assay [5]; -0.001 in [6]; 0.0856 in [7]. In addition, the results for the composite z-score in [8], in assay [9] and in assay [10] were 0.468, 0.822 and 1.04, respectively. The same compound returned a z-score in assay [2] of -1.81.

For `O=C1O[C@H](c2ccccc2)[C@H](c2ccccc2)N2[C@H]1[C@@H](C(=O)Nc1nc3ccccc3s1)[C@]1(C(=O)Nc3ccc(C#CCCO)cc31)[C@H]2c1ccc(O)cc1`, the composite z-score in assay [1] was 1.4; in assay [3], 0.691; in assay [4], 0.628; in [5] it was -0.0808; in [6], -0.0519; in [7], -0.0035. Also, the composite z-score in [8] is -0.28; in [9] it was 0.799; in assay [10] it was 0.369. Further, in assay [2], the z-score was -0.829.

On to `C#CCN([C@@H](Cc1ccc(O)cc1)C(=O)OC)[C@@H](/C=C/C1CC1)[C@H](O)Cc1ccccc1`, for which the composite z-score in assay [1] is -0.184; in [3] it was -0.0906; in [4] it was -0.634; in assay [5], -1.04; in assay [6] it was -0.0425; in [7] it was -0.223. Besides, the composite z-score was -0.407 in [8], 0.0583 in assay [9] and -0.0345 in assay [10]. The compound also registered a z-score in assay [2] of -3.

As for `CCOc1cc(C(O)C2C=CC3C(=O)N(c4ccccc4)C(=O)C3N2Nc2ccc(C#N)cc2)ccc1O` (stereo not given), the composite z-score in assay [1] is 0.0289; in assay [3] it was -0.0669; in assay [4], 1.81; in assay [5], 0.0646; in [6], -0.261; in [7] it was -0.315. For the same compound, the composite z-score in assay [8] came out at 0.0582; in assay [9] it was 0.562; in assay [10], 1.28. Besides, the z-score in assay [2] was -0.131.

Take `C=CC[C@]1(C(=O)O)COC(c2ccc(OCCCO)cc2)=N1`: the composite z-score in [1] was 0.549; in assay [3], 0.268; in assay [4], 0.0295; in assay [5], 0.47; in [6], -0.0203; in [7], -0.138. The composite z-score is -0.419 in assay [8], -0.0942 in assay [9] and 0.291 in assay [10]. The z-score in assay [2] is 0.183.

On to `C=C(/C(=C/C[C@H](OC(=O)c1ccncc1)c1ccc(CO)o1)c1cc(C(=O)OC)ccc1OC)C(C)C`, for which the composite z-score in [1] was 1.31; in assay [3] it was 0.34; in [4], -0.0383; in assay [5] it was -0.748; in assay [6] it was 0.0037; in [7] it was 0.235. For the same compound, the composite z-score in assay [8] was -0.0247; in assay [9], 0.602; in assay [10], 0.0818. Moreover, in [2], the z-score was -0.706.

Turning to `C=C(/C(=C/C[C@H](OC(C)=O)c1cccc(OCCO)c1)c1cnc2ccccc2c1)C(C)C`, the composite z-score in assay [1] was 1.05; in [3], 0.524; in [4] it was -0.309; in assay [5] it was -0.502; in assay [6] it was -0.118; in [7] it was -0.264. Further, the figures for the composite z-score in assay [8], in [9] and in assay [10] were 0.0811, 0.235 and 1.19, respectively. This compound also yielded a z-score in [2] of -2.31.

`CC1=C[C@@]2(CO)C(=O)[C@]3(CO3)[C@@H]1[C@H]1[C@]2(C)C=C(CO)C(=O)[C@]12CO2`: the composite z-score in assay [1] is 0.122; in [3], 0.351; in [4], -0.163; in assay [5] it was -0.0609; in assay [6], -0.0799; in [7] it was -0.123. Further, the composite z-score in assay [8] was -0.488; in [9], -0.312; in assay [10], 0.242. For the same compound, in assay [2], the z-score is -1.61.

Consider `COc1ccc(NC(=O)O[C@H]2[C@H](OC(=O)Nc3ccccc3)[C@@H](OC(=O)Nc3ccccc3)[C@@H](OC)O[C@@H]2CO)cc1`, for which the composite z-score in assay [1] was 1.28; in assay [3] it was 0.298; in assay [4], 1.41; in assay [5], -0.298; in assay [6], 0.107; in assay [7], -0.0813. The composite z-score was determined as 0.564 in assay [8], 1.25 in assay [9] and 0.577 in assay [10]. In addition, in [2], the z-score is -3.04.

`COC(=O)c1c2oc(c1C(=O)OC)C(=O)N(Cc1ccccc1)Cc1cn(nn1)C[C@H](Cc1ccccc1)NC(=O)N[C@H](CO)CC2`: the composite z-score was 0.196 in assay [1]; 0.269 in assay [3]; -0.201 in assay [4]; -0.464 in assay [5]; -0.0194 in assay [6]; -0.367 in assay [7]. The results for the composite z-score in assay [8], in assay [9] and in assay [10] were -0.359, 0.678 and -0.129, respectively. Further, the z-score in [2] was -0.533.

Consider `C[C@]1(C(=O)NC2CC2)c2ccccc2C(=O)N(Cc2ccccc2)[C@H]1c1ccc(CO)cc1`, for which the composite z-score in assay [1] was -0.614; in [3], -1.25; in [4], -0.875; in assay [5], -0.629; in assay [6], -0.148; in assay [7] it was -0.352. Further, the composite z-score in [8] was 0.113; in [9], -0.0199; in assay [10], -1.02. The same compound had a z-score in [2] of -0.582.

Turning to `CC(C)(C)OC(=O)CC[C@]1(C(=O)NCC(O)CO)N=C(c2ccc(OCCCO)cc2)O[C@H]1c1ccccc1` (stereo not given in full), the composite z-score is 1.32 in assay [1]; -1.13 in assay [3]; 0.451 in [4]; 1.24 in assay [5]; -0.0403 in [6]; -0.0904 in assay [7]. The composite z-score in assay [8] is 0.701; in [9], 1.93; in assay [10], -0.383. The z-score in assay [2] is -1.74.

As for `[N-]=[N+]=NCc1ccccc1C[C@@]1(C(=O)N2CCOCC2)N=C(c2ccc(OCCCO)cc2)O[C@@H]1c1ccccc1`, the composite z-score in assay [1] worked out at 1.45; in [3], 0.285; in assay [4], 1.83; in assay [5] it was 0.997; in assay [6] it was 0.0597; in assay [7], 0.412. Moreover, the composite z-score was -0.549 in assay [8], 2.09 in assay [9] and 0.916 in assay [10]. In [2], this compound returned a z-score of -3.27.
